# From the supplement of paper PMC3334620
# The full ranking holds about 33,000 sequences; the median of “E-score (-0.5 to 0.5)” is about -0.032, and the highest 2% start at about 0.36. The list comes from a sample in which the highest values are over-represented; it also holds similar and randomly drawn sequences.
# Target: T1, Sko1 (UniProt Q02100)
# T1 sequence: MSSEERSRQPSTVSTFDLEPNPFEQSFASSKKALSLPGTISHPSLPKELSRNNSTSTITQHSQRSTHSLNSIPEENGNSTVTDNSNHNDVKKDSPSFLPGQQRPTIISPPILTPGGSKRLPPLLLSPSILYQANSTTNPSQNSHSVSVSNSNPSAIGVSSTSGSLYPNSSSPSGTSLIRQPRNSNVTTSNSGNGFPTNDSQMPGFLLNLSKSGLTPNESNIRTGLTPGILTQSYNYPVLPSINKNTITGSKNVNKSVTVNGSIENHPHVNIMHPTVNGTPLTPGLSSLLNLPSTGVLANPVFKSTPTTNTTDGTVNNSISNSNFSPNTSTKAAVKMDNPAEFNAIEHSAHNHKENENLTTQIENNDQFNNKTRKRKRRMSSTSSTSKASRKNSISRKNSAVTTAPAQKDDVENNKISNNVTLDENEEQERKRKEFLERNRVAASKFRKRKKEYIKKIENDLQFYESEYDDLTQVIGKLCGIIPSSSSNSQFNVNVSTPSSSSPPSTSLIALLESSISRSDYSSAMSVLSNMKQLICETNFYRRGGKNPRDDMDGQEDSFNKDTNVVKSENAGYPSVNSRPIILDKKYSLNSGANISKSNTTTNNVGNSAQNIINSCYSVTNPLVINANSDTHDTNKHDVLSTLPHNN
# Experiment: PBM E-score (8-mer binding enrichment) (E-score (-0.5 to 0.5)); higher = stronger / more preferred TF binding
# Conditions: protein concentration: 200 nM; construct: GST-full length
# How it was run: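 Masliner-normalised scans of fluorescent anti-GST signal were the basis for scoring. That signal came from GST-tagged yeast transcription factors applied at about 100-200 nM to double-stranded universal all-10-mer Agilent arrays on fresh or once-stripped slides. Each ungapped eight-base word, pooled with its reverse complement, received an E-score from the Universal PBM Analysis Suite.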
row,Sequence,PBM E-score
1,GGTATACA,0.0243
2,ACGTCTTG,0.39
3,GACACGGC,-0.0578
4,CCTATACC,-0.227
5,AAGGTTTA,-0.0389
6,GGTAATGA,0.115
7,CAATGATC,0.0721
8,CATCGTCA,0.395
9,AGCCGTAT,-0.0778
10,CGCGTATC,0.232
11,ATATGACC,0.00457
12,CTGGTTAC,-0.00958
13,ATCGGTGC,0.105
14,TAATTCGA,0.198
15,ACGTGACT,0.324
16,ATCGCCAA,-0.119
17,ACGTAACC,0.469
18,GAAACGGA,0.15
19,ACGTCTGG,0.331
20,CCACCAAG,-0.374
21,CGCGTACG,0.401
22,AGATTGCG,0.188
23,ATGTATAC,0.247
24,CTAATCTA,0.0405
25,AGTGACAC,0.191

row,Sequence,PBM E-score
1,ATTACGAG,0.36
2,CCACGTTA,0.289
3,CGCATACC,0.0198
4,TACGCGTA,0.387
5,ATCATACA,0.257
6,CCAAGCGC,-0.147
7,CGCTAAGA,0.0374
8,CTTACGTC,0.459
9,CACGTGAC,0.387
10,AGGAGGTC,-0.24
11,CACGTTAA,0.244
12,AAATCAGG,0.0636
13,CACCTTTC,-0.223
14,CGGGATAA,0.0877
15,GGGACGAA,-0.164
16,CGTAGACA,0.264
17,AAAGACGG,-0.111
18,CATCGTCC,0.0258
19,ACGTCACG,0.486
20,AGACGTCG,0.21
21,CGCAGCTC,-0.0758
22,CGTACGGC,0.251
23,GCAGTCAC,-0.0169
24,CAAGAGCA,-0.0878
25,CCACTGTC,-0.185

row,Sequence,PBM E-score
1,ACACCTTG,0.00022
2,ATCAGTCA,0.119
3,GGATCACC,-0.181
4,ATTTATAG,0.158
5,AGCGTCAA,0.166
6,ACATCTCT,0.0591
7,CCTCACGC,0.0875
8,ATGGCTCC,-0.249
9,CCCACGGA,-0.0825
10,ATTACGAA,0.453
11,GCGACGTA,0.413
12,CACGCAAG,0.3
13,ACGGTTTA,-0.0562
14,AGCTGTGG,-0.296
15,ATTGTTAC,0.362
16,ACCGGTGG,-0.404
17,ACCAAGGC,-0.197
18,GAATGACA,0.249
19,CTCCGCCC,-0.254
20,TACTGAAA,0.219
21,CCGCAACA,0.165
22,CCTTTACG,0.278
23,GACGGTAC,0.171
24,CTAAGATA,-0.023
25,GGACATCA,0.205

row,Sequence,PBM E-score
1,GGTACGAA,0.19
2,GAGATCAC,0.00833
3,AAACAGTA,0.14
4,AATGACTA,0.0941
5,AGGTAAAT,0.131
6,AACTCAGG,-0.0444
7,ATGTGTGG,-0.144
8,CCGTGTAA,-0.0449
9,ACGTATGC,0.458
10,ACCACGAC,0.128
11,AAGAAAAG,-0.011
12,CAATGATA,0.254
13,AAAGGTGA,-0.09
14,AAAAGAAT,0.115
15,CTACATAA,0.194
16,ATGACGCG,0.476
17,CATGGTAG,-0.193
18,ATGACGAA,0.488
19,ACGTGTCC,0.318
20,AGCTGACG,0.347
21,CGTCAGAA,0.37
22,AGGTTGAC,-0.0293
23,CATCCCTA,-0.124
24,AACGTCAC,0.471
25,AATGCGTG,0.214

row,Sequence,PBM E-score
1,ACCGTAAT,0.201
2,GTCTGGGA,-0.133
3,ACGTGATA,0.409
4,CCCCCCAC,-0.372
5,AGCATAGA,-0.0737
6,GACGTGGA,0.23
7,CGCCTACC,-0.145
8,ATACGTAA,0.491
9,AAGACTGT,-0.142
10,ACAACTAG,-0.00944
11,ATCATAGA,0.205
12,CGTGCGTC,0.388
13,CCCCACGA,-0.128
14,AATCGTCA,0.423
15,CGTAATTA,0.439
16,CGCGCTGC,-0.147
17,GGTCAGGA,-0.245
18,CAGTCATC,-0.204
19,CATATGAC,0.404
20,AACCGCGC,-0.0849
21,TTCGTAAA,0.32
22,CACACAAA,0.114
23,GCAGAACC,-0.16
24,ACGTGTTC,0.36
25,ATATAGAG,-0.151

row,Sequence,PBM E-score
1,GTGACATA,0.381
2,ACATACGT,0.459
3,ACGCAGAC,0.0967
4,CAACGTCG,0.222
5,ACGTAAAC,0.459
6,ACTCGAAA,0.0248
7,ATGGACAC,0.0118
8,CTTATGAA,-0.0245
9,ACACTAAT,0.119
10,AATACGTG,0.458
11,ATTCATCG,-0.0686
12,CGTCACAA,0.388
13,AGAAACAT,0.152
14,AACTACGC,0.305
15,GCGTAGCC,0.00349
16,GAACTCTA,-0.0173
17,AGCGCCGC,-0.199
18,GTGACACA,0.145
19,CGGAGAGA,-0.15
20,ACACGTGG,0.356
21,GGGGCGAC,-0.228
22,AATCCCGA,0.105
23,ACTAGACT,-0.176
24,AACTGAAG,0.0972
25,ACGGCCCA,-0.317

row,Sequence,PBM E-score
1,AAATGACC,0.0951
2,GTTCGTCA,0.367
3,AAACGTGC,0.231
4,CTCTGATA,0.0155
5,AACGCACA,0.161
6,AATACTTA,0.178
7,CCGCCATA,-0.182
8,ATACGAAG,0.223
9,CATTACGC,0.409
10,AAGGGAAG,0.0269
11,ATCCACCG,-0.0573
12,GTAATTAA,0.237
13,ACAACGTA,0.416
14,ACAACCGG,-0.197
15,CATGCGTA,0.38
16,CCGTTATA,0.0635
17,ATTGTTAG,0.0985
18,GTCGATCA,-0.0654
19,AGCGTAAG,0.0565
20,CTGCGTTA,0.0283
21,AGACGCAA,0.258
22,CGCTGTGC,-0.202
